In publication PMC4336329 (PLoS ONE, 2015):
Among all 310,000 compounds or so, about 14,000 (4.5%) showed an effect of 50% or more. The effect is printed as a negative number. Only a selection was taken, and strong results are over-represented in it overall.

Target: human ether-à-go-go-related gene (hERG) potassium channel (human, UniProt Q12809)
Assay: primary screen, population patch clamp on CHO cells stably expressing hERG; higher = less effect of the substance
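Further: peak tail current of the secondary pulse compared with the same well before compound.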

Chain of human ether-à-go-go-related gene (hERG) potassium channel (Q12809 whole entry, looked up): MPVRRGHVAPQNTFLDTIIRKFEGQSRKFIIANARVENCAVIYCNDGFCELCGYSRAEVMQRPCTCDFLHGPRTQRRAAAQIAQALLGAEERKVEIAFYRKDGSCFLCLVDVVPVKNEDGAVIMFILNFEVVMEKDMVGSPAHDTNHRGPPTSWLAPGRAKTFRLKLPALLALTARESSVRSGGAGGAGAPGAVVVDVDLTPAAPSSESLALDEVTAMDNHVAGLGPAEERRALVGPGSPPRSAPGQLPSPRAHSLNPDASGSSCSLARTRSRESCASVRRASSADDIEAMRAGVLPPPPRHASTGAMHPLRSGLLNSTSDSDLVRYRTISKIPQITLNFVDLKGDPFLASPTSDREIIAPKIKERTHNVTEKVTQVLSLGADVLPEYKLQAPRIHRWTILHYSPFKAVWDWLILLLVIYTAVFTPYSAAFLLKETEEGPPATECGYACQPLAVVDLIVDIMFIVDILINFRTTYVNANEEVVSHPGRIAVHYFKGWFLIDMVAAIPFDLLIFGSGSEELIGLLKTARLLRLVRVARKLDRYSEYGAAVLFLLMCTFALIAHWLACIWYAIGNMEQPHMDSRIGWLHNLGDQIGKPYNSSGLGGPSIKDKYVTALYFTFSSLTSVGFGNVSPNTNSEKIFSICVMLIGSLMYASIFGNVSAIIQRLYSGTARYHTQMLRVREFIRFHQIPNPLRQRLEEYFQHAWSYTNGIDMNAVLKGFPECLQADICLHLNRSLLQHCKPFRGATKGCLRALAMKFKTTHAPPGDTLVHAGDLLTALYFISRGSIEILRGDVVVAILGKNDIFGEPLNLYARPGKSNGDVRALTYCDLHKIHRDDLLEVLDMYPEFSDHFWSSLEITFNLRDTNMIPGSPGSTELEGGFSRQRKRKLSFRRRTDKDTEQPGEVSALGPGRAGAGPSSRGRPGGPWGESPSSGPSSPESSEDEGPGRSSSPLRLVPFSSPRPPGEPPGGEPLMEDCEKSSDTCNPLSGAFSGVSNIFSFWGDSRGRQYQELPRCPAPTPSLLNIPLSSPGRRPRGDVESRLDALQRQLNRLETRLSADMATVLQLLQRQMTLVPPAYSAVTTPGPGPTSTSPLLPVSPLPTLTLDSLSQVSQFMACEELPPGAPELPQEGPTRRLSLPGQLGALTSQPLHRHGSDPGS

Row | Compound | hERG current change (%, negative = inhibition) at 10uM [%]
1 | CCN(CC)P(=O)(Nc1ccc([N+](=O)[O-])cc1)c1c(C)nn(CCC#N)c1NC(=O)c1ccc(Cl)cc1 (centres unmarked) | -56.9
2 | N#CC1=C(N)N(c2ccccc2Sc2ccccc2)C(=O)C1 | 3.4
3 | COc1cc(CCC(=O)OCC(=O)Nc2ccc(Br)cc2F)cc(OC)c1OC | -11.6
4 | CC(=O)N1CCN(c2cc(N3CCCC3)c(F)cc2[N+](=O)[O-])CC1 | 5.05
5 | c1ccc(-c2nc(N3CCNCC3)nc3ccccc23)cc1 | -65.2
6 | COCCNC(=O)C(=O)c1c(-c2ccccc2)[nH]c2ccccc12 | 1.69
7 | COc1cc(CN2CCN(Cc3ccc(C)cc3)CC2)c([N+](=O)[O-])cc1OC.O=C(O)C(=O)O | -77.2
8 | CCN(CC)C(=O)c1cccc(NC(=O)c2ccc3c(=O)n4c(nc3c2)CCC4)c1 | -10.7
9 | CCOC(=O)c1ccc(S(=O)(=O)NCCN(CC)CC)cc1.Cl | 11.4
10 | O=C(Cn1nnc2ccccc2c1=O)Nc1cc(C(F)(F)F)ccc1N1CCOCC1 | -14.5
11 | COc1cc(O)c(C(CCN2CCOCC2)c2ccc(N(C)C)cc2)c(OC)c1 (centres unmarked) | 7.96
12 | S=C(Nc1ccccc1)Nc1nc2ccccc2n1CCOc1ccc(Br)cc1 | 11.6
13 | Cl.NC(N)=NC(N)=Nc1cccc(Cl)c1 | -2.14
14 | Cl.OC(COCc1ccc(Cl)cc1)CN1CCN(c2ccccn2)CC1 (centres unmarked) | -66.4
15 | COc1cccc(Nc2cc(C)nc3ccccc23)c1 | -73.1
16 | O=C(CCC(=O)OCc1ccc(Br)cc1)Nc1ccccc1 | 8.45
17 | O=C(NC(=S)Nc1ccccc1[N+](=O)[O-])c1ccccc1 | 6.17
18 | c1ccc(CCNc2ncnc3sccc23)nc1 | 26.8
19 | COc1ccc(NC(=O)CC2(CC(=O)O)CCCC2)cn1 | 16.7

Row | Compound | hERG current change (%, negative = inhibition) at 10uM [%]
20 | COc1cc(CN2CCC(n3nccc3NC(=O)C3CCOC3)CC2)ccc1F (centres unmarked) | -6.78
21 | Cl.N#CC(c1ccccc1)C1CCN(Cc2ccccc2)CC1 (centres unmarked) | -50.9
22 | O=C(Nc1nsc(-c2ccccc2)n1)c1ccc(F)cc1 | -24.6
23 | COCCn1c(SCC(=O)Nc2nnc(C)s2)nnc1-c1ccncc1 | -0.996
24 | O=C(C1=C[C@H](c2coc3ccccc3c2=O)C[C@H](OCc2ccc(CO)cc2)O1)N1CCOCC1 | -49.7
25 | O=C1Cc2cc(NS(=O)(=O)c3cc(F)ccc3F)cc3c2N1CCC3 | -2.87
26 | O=C(NC(=S)Nc1ccc(-c2ccc(CO)o2)cc1)c1cccs1 | 21
27 | CN1CCSc2ccc(C(=O)NCc3ccccc3)cc21 | -9.52
28 | Cc1nc(N2CCN(c3ccccn3)CC2)c2c(C)c(C(=O)Nc3ccc(Cl)cc3)sc2n1 | -7.01
29 | CCS(=O)(=O)N1CCN(Cc2c[nH]c3ccccc23)CC1.O=C(O)C(=O)O | 5.44
30 | CS(=O)(=O)N1CCN(C/C=C/c2ccccc2)CC1 | 7.98
31 | COc1ccc(OCCSc2nc(N)cc(=O)[nH]2)cc1 | -1.77
32 | COc1ccc(N(C)C(=O)c2cc3c(s2)-c2ccc(Cl)cc2S(=O)(=O)C3)c(OC)c1 | -58.5
33 | Cc1ccc(C(=O)NCCN2CCOCC2)cc1 | 12
34 | O=C(O)CCC(NC(=O)c1cncc(O)c1)C(=O)O (centres unmarked) | -4.94
35 | CCOC(=O)C1(CC2CC2)CCN(C(=O)c2ocnc2C)CC1 | 7.25
36 | CCCCNC(=O)c1nn(-c2ccccc2OC)c(=O)c2ccccc12 | -4.46
37 | O=C(CSc1nnc(-c2ccccc2F)n1C1CC1)NC(=O)c1cccc([N+](=O)[O-])c1 | -52.8
38 | CNC(=O)N(O)C1N(/N=C/c2ccc(SC)cc2)C(=S)SC1(C)C (centres unmarked) | 26.3

Row | Compound | hERG current change (%, negative = inhibition) at 10uM [%]
39 | Fc1ccc(C2=CCN(C(c3cccs3)c3nnnn3CCc3ccccc3)CC2)cc1 (centres unmarked) | -0.341
40 | O=C(NC1CCN(Cc2ccccc2)CC1)c1cccc(Br)c1 | -63.8
41 | O=C(NCCN1CCCC1)C1CCN(S(=O)(=O)N2CCC3(CC2)OCCO3)CC1 | 20.5
42 | O=[N+]([O-])c1cccc(CN2CC=C(c3ccc(F)cc3)CC2)c1 | -39.2
43 | Cc1cc(C)c2c(CN3CCN(CCO)CC3)cc(=O)oc2c1 | -50.4
44 | Cc1ccc(NC(=O)c2cc([N+](=O)[O-])ccc2N2CCOCC2)cc1S(=O)(=O)N(C)C | -52.8
45 | CN(C)S(=O)(=O)c1ccc(Cl)c(NC(=O)COC(=O)CN2C(=O)C3CCCCC3C2=O)c1 (centres unmarked) | 6.74
46 | CCOCCc1nnc(NC(=O)C2CC(=O)N(c3ccc(OCC)cc3)C2)s1 (centres unmarked) | -18.1
47 | CC1(C)C2CCC(C2)C1(C)NC(=O)C[N+](C)(C)C.[Cl-] (centres unmarked) | 12.6
48 | O=C(O)C(Cc1c[nH]c2ccccc12)N1C(=O)C2C3c4ccccc4C(c4ccccc43)[C@@H]2C1=O (some centres unmarked) | 18
49 | CCOC(=O)c1c(NC(=O)CN2C(=O)NC3(CCCCCC3)C2=O)sc(C)c1-c1ccc(C)cc1 | 4.24
50 | CC1CN(C(c2cccs2)c2sc3ncnn3c2O)CC(C)O1 (centres unmarked) | 19.5
51 | C=C1c2ccccc2NC(=S)N1Cc1ccc2c(c1)OCO2 | 27.5
52 | CCn1nc(C)cc1C(=O)N1CCCC(C(=O)c2ccc(OC)cc2C)C1 (centres unmarked) | 3.32
53 | Fc1ccc(CN2CCN(c3ncnc4scc(-c5ccc(F)cc5)c34)CC2)cc1 | 5.9
54 | Cc1ccc(C(=O)Nc2ccc3c(c2)OCO3)cc1Cl | 19.7
55 | COCCCNc1nc2c(c(=O)[nH]c(=O)n2C)n1CC(O)COc1ccccc1C (centres unmarked) | -7.62
56 | CCC(C)(C)n1nnnc1C(c1cc2ccc(OC)cc2[nH]c1=O)N1CCc2ccccc2C1 (centres unmarked) | -27.9
